Assay results taken from publication PMC10726135, “HNF4α isoforms regulate the circadian balance between carbohydrate and lipid metabolism in the liver”.
The full ranking holds about 18,000 sequences; the median of “log2 normalized intensity” is about 0.39, and the highest 2% start at about 6.6. The entries come from a sample that favours the highest values as a whole.

target: T1, HNF4alpha2 (COS-7 nuclear extract) (Homo sapiens, UniProt P41235 1-474); test: protein-binding microarray; COS-7 nuclear extract on double-stranded Agilent 4x180k PBM; binding buffer, salt, pH and temperature not given in the material; high values mean tight binding; details: chain copies: 2; label: 3' end of strand 1 on the slide; dsDNA, one strand shown
T1 sequence: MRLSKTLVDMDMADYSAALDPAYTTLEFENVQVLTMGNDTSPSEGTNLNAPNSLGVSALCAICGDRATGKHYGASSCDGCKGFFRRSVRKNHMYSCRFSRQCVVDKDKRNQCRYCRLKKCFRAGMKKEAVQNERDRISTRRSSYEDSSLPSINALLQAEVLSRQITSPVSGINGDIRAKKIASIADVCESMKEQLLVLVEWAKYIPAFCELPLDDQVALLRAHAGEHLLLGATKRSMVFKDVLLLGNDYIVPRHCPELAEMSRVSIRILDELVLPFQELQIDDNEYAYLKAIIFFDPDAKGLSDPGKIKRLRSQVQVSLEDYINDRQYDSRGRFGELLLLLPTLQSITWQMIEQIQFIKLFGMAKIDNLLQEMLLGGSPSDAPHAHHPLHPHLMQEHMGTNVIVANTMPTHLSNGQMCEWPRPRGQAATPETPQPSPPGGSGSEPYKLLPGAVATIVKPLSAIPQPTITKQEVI
Outline: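 Binding signal was defined as the normalized, background-corrected gProcessedSignal reported by Agilent software. It came from nuclear extracts of COS-7 cells transiently transfected with a human HNF4α isoform expression vector, applied to a custom Agilent SurePrint G3 4x180k array. That array held ~44,000 test sequences in quadruplicate as double-stranded ~60-nt oligonucleotides, and bound HNF4α was imaged at 2-µm resolution on an Agilent G2565CA scanner.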

Q: Which binding signal does the source give for “GGAGAAGTTTTATGGCAGGGTCGGAATGTCGCCTAGGGAGATTAGAGTATCGGTCGA” here?
A: 1.55 log2 normalized intensity

Q: Which binding signal does the source give for “TCAGGACTCTAACTGGCTTTAAGAGGAATGGCCTAGGGAGATTAGAGTATCGGTCGA” here?
A: -0.943 log2 normalized intensity

Q: With “TGTCGTTTGCTTAGTCTTATCTGAGGTGCCGCCTAGGGAGATTAGAGTATCGGTCGA” as the sequence, how does the binding signal read?
A: 0.932 log2 normalized intensity

Q: With “CAGTGGGCCCAGAGCACAACCTTTGGCCGTGCCTAGGGAGATTAGAGTATCGGTCGA” as the sequence, how does the binding signal read?
A: 4.45 log2 normalized intensity

Q: “GGGCTGGAACACAAAGAAAGCCAAAGTTCAGCCTAGGGAGATTAGAGTATCGGTCGA” was tested. Which binding signal did it give?
A: 2.41 log2 normalized intensity

Q: With “ATGCTAAAGTCTACATTCTAGATGACCCCTGCCTAGGGAGATTAGAGTATCGGTCGA” as the sequence, how does the binding signal read?
A: 5.66 log2 normalized intensity

Q: “CTCATTCCTATTCGGTGCTGACCTTTGTTCGCCTAGGGAGATTAGAGTATCGGTCGA” was tested. Which binding signal did it give?
A: 7.77 log2 normalized intensity

Q: “TGGTTTTATGGTGTCTTATCTTCCTCTGGCGCCTAGGGAGATTAGAGTATCGGTCGA” was tested. Which binding signal did it give?
A: 1.96 log2 normalized intensity

Q: “ACCTTTGCCCTGGATCTTGAAGCAGAAAACGCCTAGGGAGATTAGAGTATCGGTCGA” was tested. Which binding signal did it give?
A: 1.58 log2 normalized intensity

Q: How did the binding signal turn out when “TTTGAAGTTTAGAGATGCCTATAGGGTCTTGCCTAGGGAGATTAGAGTATCGGTCGA” was run?
A: 0.736 log2 normalized intensity

Q: How did the binding signal turn out when “AACCTTTGCCCCAGCTGTCACCCAGCCAGAGCCTAGGGAGATTAGAGTATCGGTCGA” was run?
A: 3.68 log2 normalized intensity

Q: How did the binding signal turn out when “GTATCAGGGCTCAGGAATGTGGGGTCAACAGCCTAGGGAGATTAGAGTATCGGTCGA” was run?
A: 2.99 log2 normalized intensity

Q: With “TAAGTTTAAGTCCAGAAAAGACCAAAAAGGGCCTAGGGAGATTAGAGTATCGGTCGA” as the sequence, how does the binding signal read?
A: 0.39 log2 normalized intensity

Q: How did the binding signal turn out when “ACTCAGGCATTCTGACCTTTGTCTCCAGGCGCCTAGGGAGATTAGAGTATCGGTCGA” was run?
A: 5.69 log2 normalized intensity

Q: How did the binding signal turn out when “ACAGGAGATCAGATGGGGTGAACTTTGGACGCCTAGGGAGATTAGAGTATCGGTCGA” was run?
A: 8.41 log2 normalized intensity

Q: Which binding signal does the source give for “AAGCCCTTCTTCTGGAGCCTCAGTAAGTTTGCCTAGGGAGATTAGAGTATCGGTCGA” here?
A: 0.629 log2 normalized intensity

Q: “ACCAGCGTAATTCTGGCTCTTTGAGTGGTTGCCTAGGGAGATTAGAGTATCGGTCGA” was tested. Which binding signal did it give?
A: 0.76 log2 normalized intensity

Q: For “ACAAGCAACCCTCCTCCCTTTGGCCATGAAGCCTAGGGAGATTAGAGTATCGGTCGA”, which binding signal is on record?
A: 1.54 log2 normalized intensity

Q: With “TTGTCCCTTTTCTATCCAGATGATCTTTACGCCTAGGGAGATTAGAGTATCGGTCGA” as the sequence, how does the binding signal read?
A: 2.25 log2 normalized intensity

Q: For “TGACCTTTGTCCTGGCACAACTGGATGGTGGCCTAGGGAGATTAGAGTATCGGTCGA”, which binding signal is on record?
A: 5 log2 normalized intensity

Q: “AGGGGCTATTTCTGACCTTTGCACCAGAGAGCCTAGGGAGATTAGAGTATCGGTCGA” was tested. Which binding signal did it give?
A: 6.87 log2 normalized intensity

Q: Which binding signal does the source give for “CACCTGTGTCAACATGGACTTTGTTGTTTGGCCTAGGGAGATTAGAGTATCGGTCGA” here?
A: 4.33 log2 normalized intensity

Q: For “TTGCACTGTGCTTTGTTTACTTAACCTTTGGCCTAGGGAGATTAGAGTATCGGTCGA”, which binding signal is on record?
A: 4.05 log2 normalized intensity

Q: How did the binding signal turn out when “ACCCCACGGAGCTGCCTCACATGAGCTAGAGCCTAGGGAGATTAGAGTATCGGTCGA” was run?
A: -0.873 log2 normalized intensity

Q: Which binding signal does the source give for “CTACAGGTATGCCTTTGAAGAGTACAGCCTGCCTAGGGAGATTAGAGTATCGGTCGA” here?
A: -0.571 log2 normalized intensity

Q: For “GACCTTGTTTTCAATGACTACCTGTTACCCGCCTAGGGAGATTAGAGTATCGGTCGA”, which binding signal is on record?
A: 1.45 log2 normalized intensity

Q: With “GACTGACCTTTGATCATTTGAGGGTGACACGCCTAGGGAGATTAGAGTATCGGTCGA” as the sequence, how does the binding signal read?
A: 5.65 log2 normalized intensity

Q: How did the binding signal turn out when “AGGCTGAAGGGAAGCTCTGGGAGTGCCCTTGCCTAGGGAGATTAGAGTATCGGTCGA” was run?
A: 1.93 log2 normalized intensity

Q: Which binding signal does the source give for “GAGGCTGCTCTCTGTCCCTGCACCCTACCCGCCTAGGGAGATTAGAGTATCGGTCGA” here?
A: 1.6 log2 normalized intensity

Q: How did the binding signal turn out when “CACTGTTGCCCCTTCCAAAGTCCACCTCAAGCCTAGGGAGATTAGAGTATCGGTCGA” was run?
A: 4.43 log2 normalized intensity

Q: For “TCCTCTCAAAGTCCACCCGGCCAGCAGATGGCCTAGGGAGATTAGAGTATCGGTCGA”, which binding signal is on record?
A: 2.46 log2 normalized intensity

Q: With “GAAACCCTAAACCTGCAAACCTTTGACCTTGCCTAGGGAGATTAGAGTATCGGTCGA” as the sequence, how does the binding signal read?
A: 5.31 log2 normalized intensity

Q: With “TTGATATTTATCAAGATGAACTTTGACCCAGCCTAGGGAGATTAGAGTATCGGTCGA” as the sequence, how does the binding signal read?
A: 10.8 log2 normalized intensity

Q: With “AATCTGAATTAACTCTTTACACAGTTCTGAGCCTAGGGAGATTAGAGTATCGGTCGA” as the sequence, how does the binding signal read?
A: -0.00196 log2 normalized intensity

Q: How did the binding signal turn out when “CTGCTTTTATGACCTTTGACTGCAGAAGATGCCTAGGGAGATTAGAGTATCGGTCGA” was run?
A: 5.27 log2 normalized intensity

Q: With “AACTACAGTTGACCTTTGAACACCACAAGTGCCTAGGGAGATTAGAGTATCGGTCGA” as the sequence, how does the binding signal read?
A: 7.56 log2 normalized intensity

Q: With “GGCTGATGACCTTTGACTGAGATGGGAGCAGCCTAGGGAGATTAGAGTATCGGTCGA” as the sequence, how does the binding signal read?
A: 4.03 log2 normalized intensity

Q: For “CATGCTCCCCACCCCCAACTTCCCCAACCCGCCTAGGGAGATTAGAGTATCGGTCGA”, which binding signal is on record?
A: 6.67 log2 normalized intensity

Q: With “ATAAGGGGCAGCAAACCTACCTGAACTTTGGCCTAGGGAGATTAGAGTATCGGTCGA” as the sequence, how does the binding signal read?
A: 3.07 log2 normalized intensity

Q: Which binding signal does the source give for “GTCAAATCACTGAAGCGACCCCTCGAGGCAGCCTAGGGAGATTAGAGTATCGGTCGA” here?
A: 1.42 log2 normalized intensity

Q: For “GGGCCAGCAAGAGGTGACCCCAGGGCAAAGGCCTAGGGAGATTAGAGTATCGGTCGA”, which binding signal is on record?
A: 2.92 log2 normalized intensity

Q: Which binding signal does the source give for “TTTCATTCCACTGACTTGCAACCTTTGCCCGCCTAGGGAGATTAGAGTATCGGTCGA” here?
A: 6.76 log2 normalized intensity
